Rows were chosen to be rich in hits. Some 22% of all compounds tested hit in one or more screens of this group.
Pf growth 96h: P. falciparum growth inhibition at 96 hour, primary screen for plastid delayed-death inhibitors | P. falciparum luciferase reporter growth, 96 h | Potency, µM (highest dose often 28.7 µM), without a hit: at the top dose activity change, negative = inhibition, usual class: inhibitors | 6.9% of 320,000 active | AID 504834; also: potency is read from the fitted curve at half-maximal effect; % is scaled to controls: 0 for no effect and ±100 for the full control effect
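Two parasite generations (96 h, 37 C, 5% CO2) of compound exposure in infected erythrocytes (0.05% parasitemia, 2% hematocrit). Luciferase-reporter P. falciparum; decreased luminescence indicates inhibited growth, aimed at apicoplast-acting delayed death.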
LmPK inh: inhibitors of Leishmania mexicana pyruvate kinase | Q27686 | purified LmPK, Kinase-Glo ATP luminescence, 1 h | Potency, µM (highest dose often 57.5 µM), for the others: top-dose activity change, negative = inhibition, actives largely listed as inhibitors | 0.37% of 290,000 active | AID 1721; also: potency is read from the fitted curve at half-maximal effect; % is scaled to controls: 0 for no effect and ±100 for the full control effect
Target sequence (Q27686 whole entry, looked up): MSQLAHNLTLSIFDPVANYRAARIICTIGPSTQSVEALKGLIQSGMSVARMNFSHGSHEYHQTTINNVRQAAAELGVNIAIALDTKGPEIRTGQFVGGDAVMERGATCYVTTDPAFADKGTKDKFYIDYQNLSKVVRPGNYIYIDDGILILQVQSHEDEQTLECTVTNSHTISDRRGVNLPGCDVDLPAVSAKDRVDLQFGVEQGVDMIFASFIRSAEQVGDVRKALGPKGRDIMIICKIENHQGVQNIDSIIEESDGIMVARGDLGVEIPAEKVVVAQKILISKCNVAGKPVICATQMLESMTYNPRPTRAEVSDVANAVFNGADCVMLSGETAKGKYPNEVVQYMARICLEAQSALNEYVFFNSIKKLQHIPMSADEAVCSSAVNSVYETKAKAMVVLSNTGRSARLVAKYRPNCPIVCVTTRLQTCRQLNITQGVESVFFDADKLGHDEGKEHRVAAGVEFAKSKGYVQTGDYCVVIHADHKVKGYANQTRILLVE
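qHTS format; LmPK 0.1 nM; substrates PEP 0.5 mM and ADP 0.1 mM. One-hour room-temperature incubation, then coupled luciferase luminescence; 0.5 nM enzyme wells mark activation.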
Shiga inhibitor: Shiga toxin inhibition; Vero cells, Shiga toxin protein synthesis inhibition reporter; 9.2% of 290,000 active; inhibition, % at 38.7 µM; AID 2315; in the data active = inhibition mostly above about 28%, no sharp cut-off; inactive = mostly below about 43%; also: 0% is about no effect
CHX counter: affects cycloheximide protein synthesis inhibition readout, counter-screen | 12% of 300,000 active | max response, % | cell reporter, cycloheximide protein synthesis inhibition counterscreen; in the data active = max response mostly above about 13%, no sharp cut-off; inactive = mostly below about 14%; also: read at 38.3 µM for the half of the compounds with a filed dose; 0% is about no effect
Pf growth 48h: inhibits P. falciparum growth in the first generation, 48 h; Potency, µM (doses to about 28.7 µM), for inactives: at the top dose activity change, negative = inhibition, actives largely listed as inhibitors; P. falciparum luciferase growth in erythrocytes, 48 h; 5.9% of 310,000 active; also: potency is read from the fitted curve at half-maximal effect; % is scaled to controls: 0 for no effect and ±100 for the full control effect
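Firefly luciferase activity from engineered P. falciparum reports growth; inhibitors lower the luminescent signal. Cultures contained 2% hematocrit erythrocytes at 0.1% final parasitemia.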
Starred values were filed as active, the others as inactive; ? = inconclusive; . = not tested or not shown. Unless noted, calls follow the shape of the dose curve; as a rule, active = well fitted inhibition curve with a large enough effect; inconclusive = small, poorly fitted or top-dose-only effect, or another doubt; inactive = no such curve, though single readings can be large or run the other way.

SMILES | Pf growth 96h | LmPK inh | Shiga inhibitor | CHX counter | Pf growth 48h
O=C(CSc1nnc(Cc2cccs2)n1-c1ccc(Cl)cc1)NCc1ccc2c(c1)OCO2 | 7.38µM* | -1.5% | 23.3 | 8.4 | 0.928µM*
COc1ccc(-c2nc(C)ncc2N=Nc2ccccc2)cc1 | 3.7µM* | 3.3% | 22.9 | 19.9* | 9.28µM*
O=S(=O)(c1ccc(SCc2ccc(Cl)cc2)nc1)N1CCCC1 | ? | . | . | . | 11.7µM*
NC(=O)CSCc1nc2ccccc2s1 | -17.2% | -3.1% | 41.7 | 84.2* | .
Cc1ccc(C23OC(=O)C(C)(C)C2OC(=O)C3(C)C)cc1 (configuration not stated) | 13.1µM* | -2.0% | -5.4 | 6.9 | 9.28µM*
COc1ccc(-c2cc(C(=O)Nc3ccc(Br)cc3)no2)cc1 | ? | 0.0% | -4.4 | 1.1 | -6.5%
CCSc1nnc(NC(=O)c2ccc(Br)s2)s1 | 0.9% | -12.1% | -27.3 | 10.4 | 27.5%
O=C(O)/C=C/C(=O)Nc1ccc(OC(F)F)cc1 | 8.9% | -6.3% | -12.2 | -2.6 | 0.0%
CCn1c(=S)sc2c(=O)n(CC(=O)Nc3ccccc3C(F)(F)F)c(C)nc21 | 54.0% | -1.2% | -5.3 | -1.0 | -17.7%
CCOC(=O)C1=CC[C@H]2c3c(c4ccccc4n3C)C(=O)C1N2C(=O)OC(C)(C)C | ? | . | . | . | -89.4%
CN1CCC(=O)N([C@H](CSc2ccc(Br)cc2)c2ccccc2)CC1 | 38.6% | 2.2% | 63.5* | 25.0* | 35.0%
Cc1ccc(NC(=S)Nc2cccc(-c3n[nH]c(=S)o3)c2)cc1 | 16.1% | -2.3% | 40.2* | 32.4* | 2.2%
Nc1nc(-c2ccccn2)nc(N)c1Cc1ccccc1F | 5.22µM* | -8.9% | 78.3* | 38.4* | ?
O=C(C1=C[C@H](C2CC2)C[C@H](OCc2ccc(CO)cc2)O1)N1CCOCC1 | 1.0% | -3.4% | -2.2 | -3.2 | 14.0%
O=C(CSc1cn(CC(=O)N2CCOCC2)c2ccccc12)N1CCOCC1 | ? | 6.6% | -7.3 | 2.4 | 0.0%
COc1cc(C2NC(=O)C(C#N)=C(S)N2c2ccc(C)cc2)ccc1OC(C)C (configuration not stated) | . | -2.1% | 77.8* | 10.7* | 27.0%
CCOC(=O)Cc1csc(NC(=O)Nc2ccc(F)cc2)n1 | -0.9% | -1.0% | 14.0 | 11.7* | -27.9%
Cc1ccc(F)cc1NC(=O)CCC(=O)c1cccs1 | 11.9% | 1.8% | -2.9 | -0.5 | .
CCOc1ccc(CN2CCN(Cc3cccn3-c3ncccn3)CC2CCO)cc1 (configuration not stated) | -39.7% | 3.7% | -1.5 | 8.3 | ?
Cc1cc2nc(/C(C#N)=C/c3ccncc3)[nH]c2cc1C | 0.5% | -3.9% | 39.4 | 10.7 | -15.8%
CCO[C@@H]1OC(C(N)=O)=C[C@H](c2coc3ccccc3c2=O)[C@H]1CCCO | 2.8% | 1.0% | -7.5 | -1.1 | -7.6%
CN1CCCC(CC2Oc3ccccc3Sc3ccccc32)C1 (configuration not stated) | ? | -0.4% | -15.4 | -5.2 | 13.1µM*
COc1ccc(NC(=O)c2cc(Cl)ccc2Cl)c([N+](=O)[O-])c1 | ? | 2.0% | -6.3 | -3.0 | -15.9%
Cc1ccc(S(=O)(=O)N(C)c2ccc(C(=O)NCC(c3cccs3)N3CCOCC3)cc2)cc1 (configuration not stated) | 10.4µM* | 2.8% | -2.4 | -3.7 | ?
CC1(C)CN=C(N(C(=O)Nc2ccccc2)c2ccccc2F)S1 | -10.7% | -0.5% | 61.7* | 16.6* | -28.6%
SMILES | Pf growth 96h | LmPK inh | Shiga inhibitor | CHX counter | Pf growth 48h
COc1ccccc1-c1noc(-c2ccncc2)n1 | . | ? | 63.8* | 26.8* | 124.8%
CN1c2ccccc2C(=O)NC1c1ccc(Cl)cc1 (configuration not stated) | 1.7% | -3.4% | 36.6 | 11.6* | -1.0%
CCCCn1c(SCC(=O)NCc2ccc3c(c2)OCO3)nnc1C(CC)N(C)C (configuration not stated) | 8.0% | . | . | . | 0.0%
COc1ccc(-n2nc(C(=O)NCC(=O)N3CCN(c4ccccc4OC)CC3)c3ccccc3c2=O)cc1OC | ? | -0.1% | -6.6 | 3.2 | 1.65µM*
COc1ccc(Cl)cc1NS(=O)(=O)c1ccc2c(c1)NC(=O)CCS2 | 7.38µM* | 16.9% | 10.0 | -0.5 | 17.2%
Cc1cc(C(=O)Nc2sc3c(c2C#N)CCC(C)C3)cs1 (configuration not stated) | ? | -11.0% | 126.1* | 38.5* | 158.3%
CCCC(=O)NC(=S)Nc1cccc(NC(=O)c2ccc(Cl)cc2Cl)c1 | 117.1% | 5.1% | 10.3 | 1.4 | 18.8%

Assay outcomes (PubChem BioAssay)
